Screening data deposited in PubChem by Johns Hopkins Ion Channel Center.
Shown are actives, neighbours in structure and some others; about 1.6% of the full set was active somewhere.
KCNQ2 enhance: KCNQ2 (rat) channel potentiation | B-score at 10 µM | 310,000 tested, 0.54% active | CHO-K1 KCNQ2, FluxOR thallium flux fluorescence; stronger effect = higher value | O88943;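 active = fluorescence ratio B-score at least 3 SD of library B-scores, with initial fluorescence B-score within 3 of them, cut at about 5.3 in these data; same plate scores as AID 2156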;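 also: B-score of peak minus minimum over baseline fluorescence ratio after K+ and Tl+ stimulus; positive B-score means potentiation of KCNQ2 with more thallium influx and brighter signal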
KCNQ2 block: inhibitors of rat KCNQ2 potassium channel; O88943; CHO-K1 KCNQ2, FluxOR thallium flux, 20 min; stronger effect = lower value; B-score at 10 µM; 310,000 tested, 1.1% active; AID 2156;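 active = fluorescence ratio B-score at most minus 3 library SDs, with starting brightness B-score within 2 library SDs, cut at about -5.5 in these data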
Kir21 conf inh: confirmation of mouse Kir2.1 potassium channel inhibitors; shares compounds with KCNQ2 enhance; Kir2.1-expressing cells, FluxOR thallium flux fluorescence; stronger effect = lower value; Tl flux remaining, % of negative control (stronger effect = lower value), % at 10 µM; 2,300 tested, 41% active;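 active = Primary-screen hit whose thallium flux fell at least 3 control SD below untreated wells in both duplicates, with normal baseline fluorescence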;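 also: 0% = blank wells without stimulus and 100% = stimulated no-compound controls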
HEK293 Tl flux: counter-screen for Kir2.1 inhibitors: effect in parental HEK293 cells | shares compounds with KCNQ2 enhance | FluxOR thallium flux fluorescence; 0% = unstimulated blank wells | FluxOR signal as % of negative control (100 = no effect), % at 10 µM | 2,300 tested, 19% active | AID 2105;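 active = dye signal at least 3 control SD above or below untreated wells in both duplicates, raw fluorescence within 3, either direction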;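 also: percent is based on the flux ratio of peak minus minimum fluorescence over baseline F0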
CHO-K1 ctr: alters thallium flux in parental CHO-K1 cells, KCNQ2 counter-screen. shares compounds with KCNQ2 enhance. FluxOR thallium flux fluorescence; zero = vehicle mean+3SD, 100% = vehicle-minus-blank window. activity increase over 3SD of controls, % at 10 µM. 1,200 tested, 43% active. AID 2282;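 active = signal rise of at least 3 SD above the untreated control mean, in both duplicate wells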;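 also: counter screen of KCNQ2 potentiator hits so any rise reflects channel-independent effects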
KCNQ1 sel pot: selectivity of KCNQ2 potentiators: effect on human KCNQ1 | shares compounds with KCNQ2 enhance | CHO KCNQ1 stable, FluxOR thallium flux fluorescence; beyond 3SD, as % of vehicle-control signal | activation over 3SD threshold, % at 10 µM | 1,200 tested, 28% active | AID 2283;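 active = fluorescence ratio rise of at least 3 SD of vehicle wells above their mean, in both replicate wells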;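 also: 0% = vehicle mean plus 3 SD and 100% = vehicle minus unstimulated blank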
Target sequence (P51787 whole entry, looked up): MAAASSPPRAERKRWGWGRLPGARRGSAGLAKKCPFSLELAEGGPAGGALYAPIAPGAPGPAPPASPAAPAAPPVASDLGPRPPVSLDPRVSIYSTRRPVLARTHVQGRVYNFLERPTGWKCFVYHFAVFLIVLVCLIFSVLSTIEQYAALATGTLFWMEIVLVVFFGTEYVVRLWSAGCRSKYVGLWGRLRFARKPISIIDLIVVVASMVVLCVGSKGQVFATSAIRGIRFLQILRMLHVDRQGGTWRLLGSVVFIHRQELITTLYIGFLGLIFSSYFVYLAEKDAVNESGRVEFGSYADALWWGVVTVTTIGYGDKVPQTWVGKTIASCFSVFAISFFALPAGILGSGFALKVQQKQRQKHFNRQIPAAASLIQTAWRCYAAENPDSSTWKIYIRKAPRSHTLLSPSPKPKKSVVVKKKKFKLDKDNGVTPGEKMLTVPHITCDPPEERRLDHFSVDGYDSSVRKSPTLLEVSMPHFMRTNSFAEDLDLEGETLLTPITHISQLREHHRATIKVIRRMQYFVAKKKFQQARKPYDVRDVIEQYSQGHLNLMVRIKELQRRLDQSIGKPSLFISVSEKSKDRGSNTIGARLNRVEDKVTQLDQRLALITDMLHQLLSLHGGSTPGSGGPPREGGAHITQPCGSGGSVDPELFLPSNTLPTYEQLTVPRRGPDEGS
KCNQ2 pot confirm: rat KCNQ2 channel potentiator confirmation; shares compounds with KCNQ2 enhance; CHO-KCNQ2 cells, FluxOR thallium flux fluorescence; potentiation, less the hit threshold, % at 10 µM; 1,200 tested, 68% active;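 active = fluorescence ratio rising 3 SD or more over the vehicle control mean in both replicates, plus primary screen hit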;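 also: peak minus minimum thallium fluorescence divided by baseline after K/Tl stimulus; 0% = vehicle mean plus 3 SD and 100% = vehicle minus unstimulated blank difference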
Kir2-1 sel: tests whether KCNQ2 potentiators also affect mouse Kir2.1 | shares compounds with KCNQ2 enhance | HEK293 Kir2.1, FluxOR thallium flux fluorescence | activity over 3SD threshold, % at 10 µM | 1,200 tested, 2% active | AID 2345;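 active = fluorescence ratio rise of at least 3 SD above the vehicle-control mean, seen in both replicates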;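 also: 0% = vehicle mean plus 3 SD and 100% = vehicle minus no-stimulus blank window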
KCNQ2 W236L MoA: rat KCNQ2 W236L mutant potentiation by KCNQ2 potentiators. shares compounds with KCNQ2 enhance. CHO KCNQ2-W236L, automated patch clamp current. current increase over 3SD of negative controls (%), stronger effect = higher value, % at 25 µM. AID 2558. 940 tested, 10% active;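 active = current increase at least 3 SD of the untreated controls above them in both duplicate recordings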
* marks the source's active call; other numbers are inactive results; i = inactive; . = no result shown.

SMILES	KCNQ2 enhance	KCNQ2 block	Kir21 conf inh	HEK293 Tl flux	others
CSc1ccc(NC(=O)NCCCN2CCC(Cc3ccccc3)CC2)cc1	.	i	64%*	i
O=C(NCC(c1ccco1)N1CCCC1)c1ccccc1Sc1ccc(C(F)(F)F)cc1[N+](=O)[O-] (configuration not stated)	.	i	.	.
Cc1n[nH]c(C)c1S(=O)(=O)N1CCCC(C(=O)Nc2nccs2)C1 (configuration not stated)	1.5	i	.	.
CC(C)(C)OC(=O)NCc1ccc(NC(=O)c2nc[nH]c2C(=O)N[C@@H](Cc2ccccc2)C(=O)OCc2ccccc2)cc1	.	i	.	.
COc1cccc2sc(Nc3nnc(-c4ccccc4Cl)o3)nc12	21*	i	i	379%*	CHO-K1 ctr=-5;KCNQ1 sel pot=-6;KCNQ2 pot confirm=38*;Kir2-1 sel=-21;KCNQ2 W236L MoA=i
Cc1cc(C)n(-c2ccc(C(=O)Oc3ccc4c(c3)OCO4)cc2)n1	1.4	i	.	.
CC(C)c1nnc(NC(=O)c2nc(S(=O)(=O)Cc3ccccc3)ncc2Cl)s1	15*	i	i	i	CHO-K1 ctr=23*;KCNQ1 sel pot=-9;KCNQ2 pot confirm=94*;Kir2-1 sel=-48;KCNQ2 W236L MoA=29%*
c1ccc(OCCCCN2CCCCC2)cc1	.	i	.	.
Cc1ccc(-c2nnn(CC(=O)N(c3cccc(F)c3)C(C(=O)NC3CCCC3)c3ccncc3)n2)o1 (configuration not stated)	.	i	.	.
C(=N\n1cnnc1)/c1ccccn1	.	i	.	.
CCOc1ccc(C(=O)NCC(=O)OCc2ccc(F)cc2Cl)cc1	.	i	.	.
O=C1CCN(CCc2ccccc2)CCN1[C@H](CSc1ccccc1)c1ccccc1	.	i	.	.
COc1ccc(Nc2c3c(nc4ccccc24)CCC3)cc1	.	i	42%*	i
COc1ccccc1OCCCc1c(C)n[nH]c1C	5.8*	i	i	i	CHO-K1 ctr=42*;KCNQ1 sel pot=-8;KCNQ2 pot confirm=-6;Kir2-1 sel=-47;KCNQ2 W236L MoA=i
CCc1ccc(-c2nc(CS(=O)CC(=O)NCCc3ccccc3)c(C)o2)cc1 (configuration not stated)	0.96	i	.	.
O=C(O)c1ccn2c(C(=O)c3ccc(Cl)cc3)c(-c3ccccc3)cc2c1	8.4*	i	i	i	CHO-K1 ctr=-6;KCNQ1 sel pot=-11;KCNQ2 pot confirm=16*;Kir2-1 sel=-25;KCNQ2 W236L MoA=i
Cc1cc(F)ccc1NC(=O)CCCN(C)S(=O)(=O)c1ccc(F)cc1	1.6	i	.	.
c1ccc(-c2cnnc(-c3ccccn3)n2)cc1	0.55	i	.	.
C#CCOCCOCCOCCNc1nc(N2CCN(C(=O)Cn3cc(CCCCN)nn3)CC2)nc(N2CCN(C(=O)[C@H](C(C)C)n3cc(CCO)nn3)CC2)n1	0.87	i	.	.
COc1ccc(CCN(C)C(=O)Cc2ccc(-c3ccccc3)cc2)cc1OC	.	i	.	.
CN(C)CCNC(=O)c1cc2c(s1)-c1ccc(Cl)cc1SC2	-7.6	-7.6*	i	i
COc1cc(C(C(=O)NC2CCCCC2)N(C(=O)Cc2c[nH]c3ccccc23)c2ccc(C)cc2)cc(OC)c1OC (configuration not stated)	.	i	.	.
Oc1ccccc1/C=N/NC(=S)NC1CC2C=CC1C2 (configuration not stated)	1.4	i	.	.
N#Cc1ccc(CSc2nnc(Cc3cccs3)n2Cc2ccco2)cc1	.	i	53%*	i
Cc1cccc(C)c1NC(=O)c1ccc(-n2cnnn2)cc1	13*	i	i	i	CHO-K1 ctr=-7;KCNQ1 sel pot=-15;KCNQ2 pot confirm=-22;Kir2-1 sel=-37
